HP1b chromo inh = blocks HP1-beta chromodomain binding to methylated histone tails. AlphaScreen HP1-beta / biotin-H3K9me3 peptide binding. hit rate 0.56% among 390,000. Potency, µM (highest dose often 114 µM), inactives show at the top dose activity change, negative = inhibition, hits mostly inhibitors. P83916; further: nearly all actives have a fitted effect of over 70% in size
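Compound inhibition of the preformed complex between 50 nM HP1-beta and 50 nM biotinylated H3K9me3 peptide was read by AlphaScreen. Buffer was PBS pH 7.4 with 0.01% Tween-20. Incubations ran 30 min at room temperature, with 10 ug/mL donor/acceptor beads.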
BAZ2B inh = blocks human BAZ2B; AlphaScreen BAZ2B-H3K14Ac peptide displacement; Potency, µM (top dose mostly 114 µM), without a hit: at the top dose activity change, negative = inhibition, most hits filed as inhibitors; hit rate 4.4% among 360,000; Q9UIF8; AID 504333; further: on the % scale 0 is the no-effect control and ±100 the full control effect; nearly all actives have a fitted effect of over 60% in size
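BAZ2B (50 nM) with biotin-H3(5-23)K14Ac peptide (50 nM) in PBS pH 7.4, 0.01% Tween-20, preformed 30 min, then compound 30 min at room temperature; top concentration 110uM. AlphaScreen streptavidin donor/nickel chelate acceptor beads (10 ug/mL final), 20 min dark, signal read.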
G9a inh = blocks human histone lysine methyltransferase G9a; Potency, µM (series often up to 102 µM), without a hit: top-dose activity, negative = inhibition, most hits filed as inhibitors; AID 504332; hit rate 8.8% among 350,000; G9a H3K9 monomethylation, AlphaScreen, 2 h; Q96KQ7; further: on the % scale 0 is the no-effect control and ±100 the full control effect; nearly all actives have a fitted effect of over 75% in size
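Step 1: enzyme (final 20 nM) with compound, 15 min RT. Step 2: substrate peptide 500 nM and SAM 20 uM, 2 h RT. Step 3: anti-H3K9me1 antibody and AlphaScreen beads, 10 min, then plate read.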
JMJD2A Tudor inh = inhibitors of human JMJD2A Tudor domain. AlphaScreen JMJD2A-Tudor / H3K4me3 peptide binding. Potency, µM (doses to about 114 µM), for the others: at the highest dose activity change, negative = inhibition, most hits filed as inhibitors. O75164. hit rate 4.4% among 390,000; further: on the % scale 0 is the no-effect control and ±100 the full control effect; nearly all actives have a fitted effect of over 50% in size
GLS inh = glutaminase GLS (human) inhibition; O94925; GLS enzymatic activity, qHTS titration; Potency, µM (highest dose often 45.5 µM), inactives show at the highest dose activity change, negative = inhibition, usual class: inhibitors; hit rate 0.21% among 410,000; AID 624170; further: on the % scale 0 is the no-effect control and ±100 the full control effect
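hKGA in 45 mM KH2PO4 pH 8.2, 0.02% Tween-20 with pin-transferred compounds; 1 mM L-glutamine (stock) plus glutamate oxidase/HRP/Amplex Red coupling added. Fluorescence read initially and after 30 min at RT.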
* hit, by the source's call; ? = inconclusive; / = no result shown; ! = not confirmed by another sample; [ ] = dose if it differs, or a comment. Shown are actives, neighbours in structure and some others; about 10% of the full set was active somewhere. The call rests on the fitted dose curve; in most records, active means well fitted curve in the direction sought with a large enough effect; inconclusive means small, poorly fitted or top-dose-only effect, or another doubt; inactive means no such curve, though single readings can be large; an effect the other way counts as inactive or inconclusive. Potency means the concentration at half of the fitted maximal effect.

SMILES | HP1b chromo inh | BAZ2B inh | G9a inh | JMJD2A Tudor inh | GLS inh
Cc1nc2ccccc2c(=O)n1/N=C/c1ccc(O)cc1 | 11.9% | -4.9% | 15.0%[59 µM] | -7.3% | ?
COc1ccc(C2=Nn3c(C)nnc3SC2)cc1 | 99.4% | ? | 44.7µM* | 65.0% | -0.6%
COc1cccc(C2C(C(=O)c3cccs3)=C(O)C(=O)N2CCN2CCOCC2)c1OC (centres undefined) | 71.0% | -17.7% | ? | -25.0% | 0.8%
O=C1/C(=C/c2c[nH]c3ccccc23)CCC/C1=C\c1c[nH]c2ccccc12 | 2.1% | ? | ? | -24.0% | -4.6%
N#CN1CCC(NS(=O)(=O)c2ccc(F)cc2)C1 (centres undefined) | / | / | / | -6.8% | /
CCOc1ccccc1NC(=O)CSc1nccn1-c1ccccc1 | -20.6% | 50.1µM* | ? | -33.3% | 5.1%
Cn1nnnc1Sc1ccc([N+](=O)[O-])cc1Cl | -5.9% | -11.6% | -2.1% | -19.6% | -0.3%
CCOc1ccc(OCCn2ccnc2)cc1 | ? | 50.1µM* | 10µM* | 5.01µM* | 14.5%
Cc1ccc(S(=O)(=O)NCC(=O)N(CC(=O)NC(C)(C)C)Cc2ccc3c(c2)OCO3)cc1 | ? | 2.4% | 21.9% | -14.7% | 8.2%
CC(=O)N1CCN(c2ccc(NC(=O)c3ccc4c(c3)OCCO4)cc2)CC1 | 3.6% | 5.6% | ? | -10.1% | 61.7%
C[C@H]1CN([C@@H](C)CO)C(=O)CCCn2cc(nn2)CO[C@@H]1CN(C)C(=O)Nc1ccc(N2CCN(C)CC2)cc1 | / | / | / | / | -4.2%
COc1ccc(C(=O)Nc2nc3ccc(S(C)(=O)=O)cc3s2)cc1 | 42.2% | 10.9% | ? | -0.6% | 4.7%
COc1cc(C2CC(=O)Oc3cc(C)c(Cl)cc32)cc(OC)c1OC (centres undefined) | / | / | 20.6% | / | /
Cc1cccc(NNC(=O)C2CCC2)c1 | 59.6% | 0.7% | 31.6µM* | 3.3% | 17.4%
CCN1CCN(c2ccc(S(=O)(=O)N3CCOCC3)cc2NC(=O)c2ccccc2SC)CC1 | 14.2% | -4.0% | 31.6µM* | -9.0% | -2.7%
Cc1ccc(C)n1-c1sccc1C(=O)O | ? | 17.8µM* | 12.6µM* | ? | ?
COc1ccccc1CCn1c(=O)c(-c2cccc(Cl)c2)nc2cncnc21 | / | / | 1.8%[0.501 µM] | / | /
O=[N+]([O-])c1cccnc1N1CCC(c2cc(-c3ccc(Cl)cc3)n[nH]2)CC1 | ? | 50.1µM* | 8.91µM* | 25.1µM* | 3.1%
O=C(O)CCCCN1C(=O)/C(=C\c2ccc(OCc3ccccc3)c(OCc3ccccc3)c2)SC1=S | ? | 31.6µM* | -21.9% | 17.8µM* | 10.1%
COc1ccc(-c2cc3nc(C4CCN(C(=O)OC(C)(C)C)CC4)c(C(=O)O)cn3n2)cc1 | 20.1% | -32.2% | 79.4µM* | -10.6% | 15.9%
Cc1ccc(-c2cc(C(=O)O)c3cc(Br)ccc3n2)s1 | 15.1% | ? | 39.8µM*! | -18.1% | 0.9%
COc1ccc(-c2nnc(SCC(=O)N3CCCC3=O)n2N)cc1OC | 52.8% | / | / | 0.7% | -1.3%
Cc1nnc(NC(=O)CC(NC(=O)C(F)(F)F)c2ccccc2)s1 (centres undefined) | -1.1% | -3.2% | 39.8µM* | -16.8% | -0.1%
Cc1cccc(C(=O)Nc2cc(S(=O)(=O)N3CCOCC3)ccc2N2CCCC2)c1 | 18.1% | -15.3% | -2.4% | -17.9% | -0.4%
O=C(c1ccco1)N1CCN(C(=O)c2cccc3c2C(=O)N(C2CCCCC2)C3)CC1 | 20.2% | -21.3% | 44.7µM* | -4.2% | 1.8%
SMILES | HP1b chromo inh | BAZ2B inh | G9a inh | JMJD2A Tudor inh | GLS inh
COc1nc(-c2ccc(Cl)cc2)ccc1-c1noc(-c2ccco2)n1 | 15.7% | -20.7% | 2.82µM* | -0.8% | -9.2%
O=C(NC(=S)NNC(=O)c1ccccc1O)c1cccnc1 | 21.0% | ? | 12.6µM* | 56.2µM* | 11.4%
O=C(/C(=C/O)N=Nc1cccc(C(F)(F)F)c1)c1ccccc1 | ? | 25.1µM* | 44.7µM* | 44.7µM* | -1.0%
O=C(COc1cccc(C(F)(F)F)c1)Nc1cccc(S(=O)(=O)NC2=NCCCCC2)c1 | 24.4% | / | / | -17.5% | -10.2%
COc1ccc(CNc2cc(-c3ccoc3)ncn2)c(OC)c1 | / | / | 2.8%[0.501 µM] | / | /
CC(=O)c1ccc(NC(=O)CSc2ccc3nnc(-c4ccccn4)n3n2)cc1 | 45.5% | 0.7% | 89.0% | 31.6µM* | -7.0%
CCn1c(SC)nnc1-c1nn(-c2ccccc2)ccc1=O | ? | ? | 5.01µM* | 3.98µM* | -13.8%
O=C1CC(c2ccc3c(c2)OCO3)c2ccc(O)cc2O1 (centres undefined) | / | / | 25.7% | / | /
CC(C1CC2CCC1C2)n1c(-c2ccco2)n[nH]c1=S (centres undefined) | ? | ? | 2.24µM* | 20µM* | 11.2µM*
NS(=O)(=O)c1ccc(N/N=C/c2cn(-c3ccccc3)nc2-c2cccs2)cc1 | -3.2% | 3.4% | 10µM* | ? | 1.6%
Cc1ccc(OCC(=O)N2CCCCCC2)c(C)c1 | 11.5% | 5.6% | 4.8%[59 µM] | -16.2% | -0.3%
C#CCOCCOCCOCCNc1nc(N2CCN(C(=O)[C@H](CCCCN)n3cc(CC(C)O)nn3)CC2)nc(N2CCN(C(=O)[C@H](Cc3ccc(O)cc3)n3cc(CCO)nn3)CC2)n1 (some centres undefined) | 13.9% | / | / | -21.6% | 9.2%
COc1ccc(Cl)cc1NC(=O)CSc1nccn1-c1ccc(Cl)cc1 | -8.3%[57 µM] | -23.6% | -32.3%[59 µM] | -15.8% | -1.1%
C=CCNC(=O)C1CC1(c1ccc(C)cc1)c1ccc(C)cc1 (centres undefined) | 4.7% | 31.1% | / | -17.7% | 7.1%
Cc1ccc(C2=NN=C(NC(=O)CSc3nncn3C)SC2)cc1 | 35.5µM* | -12.8% | 22.4µM* | ? | ?
COc1ccc(C(=O)NC2CC2)cc1OC1CCN(Cc2ccc(F)cc2Cl)CC1 | 17.6% | / | / | -18.6% | 12.2%
Cc1ccc2nc(SCc3cn4cccnc4n3)[nH]c2c1 | ? | 11.2% | 7.3% | ? | 0.3%
COc1cc([N+](=O)[O-])cc(/C=N/NC(=O)Cn2cncn2)c1O | 22.0% | 31.6µM* | ? | 25.1µM* | -1.1%

Source: PubChem
